Results: PubChem BioAssay (NCI)
Compounds without any hit were thinned out: in the full panel of roughly 83,000, 20% have a hit.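 Growth was measured after 48 h exposure to one concentration of compound in 96-well plates. Values under 10 count as active.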 Values without a mark were called inactive. Calls of active or inactive are those of the source.

Key:
Test in all cases: NCI-60 one-dose screen, 48 h (100 = growth as untreated, 0 = no growth, -100 = all killed)
NCI-H23 lung = conditions: 10 µM unless noted
NCI-H226 lung = conditions: 10 µM unless noted
NCI-H322M lung = conditions: 10 µM unless noted
HOP-62 NSCLC = conditions: 10 µM unless noted
NCI-H460 lung = conditions: 10 µM unless noted
HOP-92 NSCLC = conditions: 10 µM unless noted
NCI-H522 lung = conditions: 10 µM unless noted
A549/ATCC NSCLC = conditions: 10 µM unless noted
786-0 renal = conditions: 10 µM unless noted
COLO 205 colon = conditions: 10 µM unless noted
DU-145 prostate = conditions: 10 µM unless noted
K-562 leukemia = conditions: 10 µM unless noted
MALME-3M melanoma = conditions: 10 µM unless noted
MDA-MB-231 breast = conditions: 10 µM unless noted
RXF 393 renal = conditions: 10 µM unless noted
SF-268 CNS = conditions: 10 µM unless noted
SF-295 CNS = conditions: 10 µM unless noted
SF-539 CNS = conditions: 10 µM unless noted
UACC-257 melanoma = conditions: 10 µM
M14 melanoma = conditions: 10 µM unless noted

| Structure (SMILES) | growth (NCI-H23 lung) | growth (NCI-H226 lung) | growth (NCI-H322M lung) | growth (HOP-62 NSCLC) | growth (NCI-H460 lung) | growth (HOP-92 NSCLC) | growth (NCI-H522 lung) | growth (A549/ATCC NSCLC) | growth (786-0 renal) | growth (COLO 205 colon) | growth (DU-145 prostate) | growth (K-562 leukemia) | growth (MALME-3M melanoma) | growth (MDA-MB-231 breast) | growth (RXF 393 renal) | growth (SF-268 CNS) | growth (SF-295 CNS) | growth (SF-539 CNS) | growth (UACC-257 melanoma) | growth (M14 melanoma) |
| --- | --- | --- | --- | --- | --- | --- | --- | --- | --- | --- | --- | --- | --- | --- | --- | --- | --- | --- | --- | --- |
| COc1ccc(-c2cn[nH]c2-c2cc(OC)c3c(c2)OCO3)cc1 | 18.3% | 47.7% | 15% | 22.1% | 8.74% (active) | 33.4% | -43.9% (active) | 19.8% | 26% | -44.2% (active) | 12.4% | 10.1% | 30.9% | 11% | -31.3% (active) | 37.6% | -10.4% (active) | -28.7% (active) | 66.9% | 16% |
| O=C(/C=C/c1ccccc1)n1c(-c2ccc(Cl)cc2)nc2ccccc21 | -24.5% (active) | -55.3% (active) | 45% | -48.8% (active) | 0.538% (active) | -39.4% (active) | -72.4% (active) | -4.99% (active) | -17.7% (active) | -60.8% (active) | 11.1% | 39.8% | 15.9% | -26.5% (active) | -65.2% (active) | -11.9% (active) | -52% (active) | -48.4% (active) | -64.4% (active) | -37.3% (active) |
| O=C(Nc1ccc(F)c(Cl)c1)c1n[nH]c(=O)c2ccccc12 | 106% | 97.2% | 113% | 102% | 107% | 96.9% | 99.6% | 91.8% | 115% | 105% | 131% | 99.8% | 125% | 98.3% | -29.4% (active) | 99.4% | 84.8% | 124% |  | 115% |
